Assay outcomes deposited in PubChem BioAssay by National Center for Advancing Translational Sciences (NCATS).
Hits are enriched below; roughly 19% of the tested compounds scored in any of these assays.
Pf growth 48h: inhibits P. falciparum growth in the first generation, 48 h. P. falciparum luciferase growth in erythrocytes, 48 h. Potency, µM (highest dose often 28.7 µM), inactives show at the top dose activity change, negative = inhibition, actives largely listed as inhibitors. actives 5.9% (n = 310,000); further: potency means the concentration at half of the fitted maximal effect; on the % scale 0 is the no-effect control and ±100 the full control effect
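Luciferase-expressing parasites in RBCs, 2% Hct / 0.1% parasitemia final; RPMI 1640 + 0.5% Albumax; 37 C, 5% CO2, one generation; luminescence read-out, lower signal = inhibition.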
AMA1 RON2 block: disrupts binding of P. falciparum AMA1 to RON2; actives 0.2% (n = 360,000); AlphaScreen AMA1-biotinylated RON2 peptide binding; Potency, µM (top dose mostly 58.2 µM), for inactives: top-dose activity change, negative = inhibition, usual class: inhibitors;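 further: potency means the concentration at half of the fitted maximal effect; 0% = vehicle wells and -100% = peptide control; nearly all actives have a fitted effect of over 45% in size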
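AMA1 (3D7) with his tag at 25 nM final met compounds first, then biotinylated RON2 peptide at 25 nM; detection used donor plus acceptor beads, 10 µg/mL apiece, read by AlphaScreen after 30 min at room temperature.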
Pf growth 96h: P. falciparum growth inhibition at 96 hours. AID 504834. actives 6.9% (n = 320,000). P. falciparum luciferase reporter growth, 96 h. Potency, µM (titrated, usually from 28.7 µM), without a hit: top-dose activity change, negative = inhibition, most hits filed as inhibitors; further: potency means the concentration at half of the fitted maximal effect; on the % scale 0 is the no-effect control and ±100 the full control effect
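Delayed-death screen, second-generation endpoint: infected erythrocytes, 2% hematocrit, 0.05% parasitemia final; 96 hours at 37 C, 5% CO2; luciferase detection reagent; luminescence decrease equals reduced growth.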
SARS PLP yeast: SARS-CoV PLP inhibition in yeast | S. cerevisiae expressing SARS-CoV PLpro, growth rescue | Potency, µM (series often up to 32.9 µM), for the others: at the top dose activity, positive = growth rescue, most hits filed as activators | actives 0.19% (n = 330,000) | AID 485353; calls by dose curve; further: potency means the concentration at half of the fitted maximal effect; 0% is about no effect; nearly all actives have a fitted effect of over 55% in size
Shiga toxin inh: inhibitors of Shiga toxin in Vero cells; Vero cells, Shiga toxin protein synthesis inhibition reporter; inhibition, % at 38.7 µM; actives 9.2% (n = 290,000); AID 2315; in the data active means inhibition mostly above about 28%, no sharp cut-off; inactive means mostly below about 43%; further: 0% is about no effect
CHX counter: counter-screen for Shiga toxin inhibitors: cycloheximide protein synthesis inhibition; cell reporter, cycloheximide protein synthesis inhibition counterscreen; max response, %; actives 12% (n = 300,000); AID 2314; in the data active means max response mostly above about 13%, no sharp cut-off; inactive means mostly below about 14%; further: read at 38.3 µM for the half of the compounds with a filed dose; 0% is about no effect
* = called active by the depositor; i = inactive; ? = inconclusive; . = no result given; [ ] = remark or other dose. Unless noted, the call rests on the fitted dose curve; in most records, active means well fitted curve in the direction sought with a large enough effect; inconclusive means small, poorly fitted or top-dose-only effect, or another doubt; inactive means no such curve, though single readings can be large; an effect the other way counts as inactive or inconclusive.

SMILES	Pf growth 48h	AMA1 RON2 block	Pf growth 96h	SARS PLP yeast	Shiga toxin inh	CHX counter
O=C1CN(CC(=O)NC2CCCc3ccccc32)CCN1 (configuration not stated)	-3.5%	0.0%	12.0%	-0.2%	-5.3	-4.9
COc1ccc(CCNC(=O)CSc2nc3[nH]ncc3c(=O)n2-c2ccc(Cl)cc2Cl)cc1OC	?	-3.2%	?	1.7%	-12.9	-2.6
O=C(O)c1cccc(-c2ccc(/C=N/n3cnc4sc5c(c4c3=O)CCCC5)o2)c1	5.0%	.	19.1%	0.0%	22.1	7.3
CC(C)(C)c1ccc(NC(=O)COC(=O)C2(C)CC2(Cl)Cl)cc1 (configuration not stated)	-11.2%	5.6%	-20.2%	-6.7%	76.7*	49.4*
CCCCS(=O)c1c(O)c2ccccc2[nH]c1=O (configuration not stated)	-1.1%	-4.3%	-20.1%	-10.9%	-4.9	-3.8
Oc1ccccc1-c1nnc(COc2ccccc2)o1	.	19.0%	-23.6%	-7.4%	39.8	26.7*
Oc1cccc(/C=N/N=C/c2cccc(O)c2O)c1O	13.1µM*	66.0%	?	-15.2%	18.0	30.2*
O=C(NC(c1ccc(Cl)cc1)c1ccsc1)C1CCN(Cc2ccc(Oc3ccccc3)cc2)CC1 (configuration not stated)	.	-15.3%	.	.	.	.
Cc1cc(C)n(CC(=O)c2ccc(Cl)cc2)n1	22.5%	31.5%	13.3%	1.3%	-7.4	-1.5
C/C(=N\OC(=O)c1ccc(Br)cc1)c1ccccn1	-6.7%	72.5%	8.9%	-34.0%	12.9	4.3
COc1ccc(S(=O)(=O)N2CCC(C(=O)Nc3ccc(S(=O)(=O)N4CCCC4)cc3)CC2)cc1OC	?	3.4%	4.65µM*	-2.9%	.	.
CCN(CC)CC(C)OC(=O)c1ccccc1Cl (configuration not stated)	14.4%	0.0%	-9.8%	-1.8%	-9.3	0.4
O=C1CCC[C@@H]2CC(NCc3ccc(Cl)c(Cl)c3)C[C@@H]3CCN1[C@H]23 (some centres not stated)	.	.	.	.	i	-4.6
CCCCn1c(N)c(S(=O)(=O)c2ccc(C)cc2)c2nc3ccccc3nc21	?	20.2%	11.7µM*	9.7%	-7.9	-3.7
COc1cc(CN(C)C(C)C(=O)Nc2ccc([N+](=O)[O-])cc2Cl)ccc1OC(F)F (configuration not stated)	13.1µM*	1.7%	?	26.6%	-5.3	-2.7
COC(=O)c1cn(-c2nc3ccccc3s2)nn1	.	16.1%	.	.	.	.
Cc1ccc(C)c(NC(=O)CN(C)C(=O)c2nn(C)c(=O)c3ccccc23)c1	-2.7%	18.8%	30.7%	3.8%	-8.5	-2.9
S=c1[nH]nc(-c2ccco2)n1-c1ccccc1Cl	?	24.3%	30.8%	0.7%	67.5*	32.5*
CC(C)CNC(=O)c1ccc(NC(=O)c2cccs2)cc1	46.2%	-6.2%	11.0%	-1.9%	62.2*	26.8*
CCn1cc(C(=O)N[C@@H](C)C(=O)NCCCn2ccnc2)c(=O)c2cc3c(cc21)OCO3	-9.5%	2.4%	?	1.9%	-1.6	-1.8
NC(=O)C1CCN(Cc2nc3cc(C(F)(F)F)ccc3c(=O)[nH]2)CC1	12.3%	32.4%	-0.4%	-0.7%	-6.0	-2.5
CC(C)c1ccc(NC(=O)Nc2cnccn2)cc1	54.9%	-0.2%	69.2%	0.8%	73.3*	60.8*
O=C(O)Cn1c(=O)c(-c2ccccc2)nc2ccccc21	12.7%	13.0%	7.38µM*	1.7%	-3.5	4.0
Cn1cc([N+](=O)[O-])c(C(=O)Nc2cc(Oc3cccnc3)cc([N+](=O)[O-])c2)n1	1.4%	4.7%	17.9%	4.8%	-34.0	-6.7
Nc1ccccc1Nc1cc(-c2ccccc2)[nH]n1	?	-9.9%	?	-10.3%	54.8*	28.9*
SMILES	Pf growth 48h	AMA1 RON2 block	Pf growth 96h	SARS PLP yeast	Shiga toxin inh	CHX counter
O=C(c1ccccc1NS(=O)(=O)c1cccc([N+](=O)[O-])c1)N1CCCC1	24.3%	10.1%	?	-4.8%	-6.3	-1.6
O=C(c1cc(-c2ccc(O)cc2)on1)N1CCN(c2ccccc2)CC1	12.3%	-15.1%	34.6%	-9.6%	32.7	12.1
N#Cc1nc(-c2ccco2)oc1NCCc1ccccc1	-3.6%	-7.3%	-6.4%	-14.7%	27.2*	27.5*
CC(=O)c1ccc2c(c1)C1C=CCC1C(c1ccncc1)N2 (configuration not stated)	-9.2%	-3.7%	132.0%	-1.8%	96.8*	18.3*
CC(=O)N1N=C(c2ccccc2)CC1c1cccs1 (configuration not stated)	13.2%	9.1%	12.9%	-2.2%	-4.0	10.0
O=C(NCCSc1ccccc1)c1ccc(Br)cc1	221.5%	31.8%	?	-23.6%	81.3*	48.0*
Cn1c(O)c(N=Nc2ccccc2[N+](=O)[O-])c2ccccc21	76.8%	-11.3%	i	-3.3%	74.9*	31.3*
O=C(NCc1cccnc1)c1cc(C2CCCCN2C(=O)OCc2ccccc2)on1 (configuration not stated)	.	11.0%	.	.	.	.
CC1(C(=O)NS(=O)(=O)c2ccc(Cl)s2)CCN1C(=O)Cc1ccccc1Cl (configuration not stated)	.	1.4%	.	.	.	.
COc1cc(CN2CCN(C(C)C)C(CCO)C2)ccc1OCc1ccccc1 (configuration not stated)	-12.3%	-8.6%	7.0%	-1.5%	69.9*	30.4*
O=C(COC(=O)c1cccc([N+](=O)[O-])c1)NNC(=O)c1cccs1	3.9%	6.0%	-19.1%	2.9%	.	.
C=CCn1c2ccccc2c2nnc(SCN3C(=O)c4ccccc4C3=O)nc21	1.1%	-18.4%	-35.2%	-12.4%	-13.9	7.8
Cc1ccc(C(=O)OCN2C(=O)c3ccccc3C2=O)c(O)c1	-2.2%	15.9%	-0.8%	7.8%	-16.3	9.3
CCOCc1cn(CC(=O)c2ccc([N+](=O)[O-])cc2)c(C)nc1=N	1.04µM*	-6.0%	.	2.9%	-18.0	-2.7
CCOC(=O)CSc1ncnc2c1cnn2-c1ccc(C)cc1	28.3%	5.1%	13.1µM*	-0.7%	-3.8	-1.7
Cc1ccc(S(=O)(=O)Nc2cc(C(=O)NCCN(C)C)ccc2N2CCCCC2)cc1	9.28µM*	-6.0%	?	21.5%	-4.0	-1.5
c1cncc(CN=C2Nc3ccccc3CS2)c1	35.6%	-1.5%	?	0.6%	51.0	15.9
COc1ccc(/C=N/Nc2nc3ccccc3c(=O)n2-c2ccccc2)cc1OC	23.1%	8.6%	?	-1.4%	23.8	20.6*
O=C(O)c1ccc(/C=N/Nc2ccc(C(F)(F)F)cn2)cc1	167.7%	6.1%	i	-1.6%	83.7*	35.3*
CCOC(=O)c1c(C)c[nH]c1C	-5.5%	-4.4%	1.6%	-1.7%	-9.5	4.2
COC(=O)c1ccc(NC2=C(Cl)C(=O)OC2OC(=O)c2ccccc2)cc1 (configuration not stated)	9.6%	3.0%	51.7%[1.15 µM]	-5.4%	36.4	41.7*
COc1ccc(NC(=O)/C(=C/c2cccnc2)NC(=O)c2cccs2)cc1	-6.3%	2.7%	4.15µM*	-0.7%	-4.6	-0.4
O=C(Nc1cccc(C(F)(F)F)c1)c1cc(-c2cccs2)on1	60.3%	34.2%	?	3.1%	12.2	23.0*
